Compound activity as filed in PubChem.
MITF primary = inhibitors of human MITF; AlphaScreen MITF homodimerization, bead proximity signal; 0.91% of 650,000 active; inhibition, % at 2.6 µM; AID 1259374; in the data active = inhibition above about 50%;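 also: 0% = vehicle wells with protein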
TEAD-YAP block = TEAD-YAP interaction inhibition; HEK-TIYL cells, TEAD-Gal4/YAP UAS-luciferase luminescence; inhibition, % at 9.12 µM; 1.4% of 640,000 active; AID 1259422; in the data active = inhibition above about 32%;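 also: 0% = median of test compound wells and 100% = reference inhibitor wells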
GPR151 ag = activates the human receptor GPR151; activation, % at 11.2 µM; PathHunter beta-arrestin GPR151 cells, luminescence; Q8TDV0; 1% of 650,000 active; in the data active = activation above about 4.9%;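 also: 0% = median of compound wells and 100% = cells with positive control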
FBW7 act = activators of human E3 ligase FBW7; AlphaScreen FBW7–phospho-cyclin E peptide binding, activator screen; normalized activity (activation), % at 26.1 µM; 0.13% of 650,000 active; AID 1259310; in the data active = normalized activity above about 1.9%;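 also: purified mutant Fbw7 with reduced substrate affinity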
GPR151 conf act = human GPR151 activation, confirmation screen; shares compounds with GPR151 ag; GPR151 PathHunter beta-arrestin cells, luminescence, 90 min; % of EA-reagent control over plate median; activation, % at 11.2 µM; 6,700 tested, under 10 active;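 active = mean percent activation across replicates above the confirmation screen cutoff of 4.91%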
GPR119 ag = counter-screen for GPR151 activators: effect on human GPR119; activation, % at 11.2 µM; AID 1508611; 0.3% of 6,700 active; shares compounds with GPR151 ag; GPR119 PathHunter beta-arrestin cells, luminescence, 90 min; 0 = compound-well median, 100 = enzyme-acceptor control;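 active = mean percent activation in the counterscreen above 29.09%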;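 also: counterscreen on off-target GPR119 to flag nonselective hits from the GPR151 activator screen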
Target sequence (Q8TDV5 whole entry, looked up): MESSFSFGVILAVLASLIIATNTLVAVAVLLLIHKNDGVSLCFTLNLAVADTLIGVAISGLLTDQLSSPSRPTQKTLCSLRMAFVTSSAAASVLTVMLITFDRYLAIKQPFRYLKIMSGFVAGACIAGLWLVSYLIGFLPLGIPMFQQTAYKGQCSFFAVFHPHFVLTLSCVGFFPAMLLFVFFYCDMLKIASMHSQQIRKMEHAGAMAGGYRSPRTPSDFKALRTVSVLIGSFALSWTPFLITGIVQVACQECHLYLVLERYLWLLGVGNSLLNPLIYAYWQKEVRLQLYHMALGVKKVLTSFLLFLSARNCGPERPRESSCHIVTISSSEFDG
* = called active by the depositor; . = no result given; ! = a repeat was not active. This is a sample that favours compounds with a hit; in the whole collection about 3.4% have one here.

SMILES | MITF primary | TEAD-YAP block | GPR151 ag | FBW7 act | GPR151 conf act | GPR119 ag
COc1ccc(NC(=O)NNC(=O)C(Sc2ccccc2)c2ccccc2)c(OC)c1 (stereo unspecified) | -4.7 | 0.2 | -1.4 | -0.2 | . | .
CC1CCN(c2nc(N3CCOCC3)nc(N3CCOCC3)n2)CC1 | 8.1 | 7.7 | 8.9* | -0.1 | 0.1 | -1.6
CC(=O)Nc1ccc(NC(=O)COC(=O)Cc2ccsc2)cc1 | 18.8 | 8.7 | -0.1 | 0.3 | . | .
O=C(O)c1cccc(NCc2cccc3ccccc23)c1 | 9.8 | -18.7 | 11.1* | -0.1 | 0.2 | 3.5
OCCC1CN(Cc2ccccc2C(F)(F)F)CCN1C1CCCC1 (stereo unspecified) | 0.1 | 2.4 | 1.9 | -0.1 | . | .
Cc1ccc(NC(=O)C2CCC(CNc3c(N4CCC(C)CC4)c(=O)c3=O)CC2)cc1C (stereo unspecified) | 1.1 | 4.3 | -0.2 | -0.1 | . | .
COc1ccc(C(NNC(=O)C(O)(c2ccc(OC)cc2)c2ccc(OC)cc2)c2ccccc2)cc1 (stereo unspecified) | -13.0 | -2.9 | -0.4 | 0.0 | . | .
CC(=O)NS(=O)(=O)c1ccc(NC(=O)COc2ccc([N+](=O)[O-])cc2)cc1 | 0.2 | 13.6 | 6.1* | 0.2 | -0.1 | 0.9
Cc1cc(C(=O)COC(=O)c2ccc(O)cc2O)c(C)n1-c1ccc2c(c1)OCO2 | -0.9 | 2.4 | 5.3* | -0.1 | -0.2 | 1.0
Cc1ccccc1C(=O)NCc1nc(-c2ccccc2)no1 | 2.1 | 0.6 | 6.9* | -0.1 | -1.1 | -11.5
C/C(CC(=O)Nc1cc([N+](=O)[O-])ccc1C)=N\NC(=O)C(=O)NCCO | -4.3 | -7.8 | 8.3* | 0.1 | 0.2 | 9.1
Clc1nn2cnnc2c2ccccc12 | 0.5 | -1.5 | 6.9* | 0.0 | 0.1 | -6.5
COc1ccc(C2CC(=O)C3=C(C2)NC(C)=C(C(=O)OC(C)C)C3c2cccc(Br)c2)cc1OC (stereo unspecified) | -2.6 | 30.9 | 1.7 | 0.2 | . | .
COc1ccc(NS(=O)(=O)c2cc3c(cc2C)N(C)CCO3)c(OC)c1 | 12.1 | 6.9 | 7.3* | 0.5 | 1.1 | 2.4
CC1CN(CCC(=O)NCC(c2ccc(F)cc2)N2CCCC2)Cc2ccccc2O1 (stereo unspecified) | 0.3 | -2.5 | 0.4 | 0.0 | . | .
CCN1CCN(CCCOc2ccc(OCc3ccccc3)cc2)CC1 | 34.2 | -12.9 | -0.2 | -0.4 | . | .
O=c1c2cnn(CCO)c2ncn1Cc1c(F)cccc1Cl | -12.8 | -0.6 | 6.6* | 0.1 | 0.3 | 4.9
CCCCCCCCCCCCCCCCOP(=O)(O)OCC[N+](C)(C)C | -12.6 | 5.5 | 11.1*! | 0.0 | -0.4 | 5.5
CCOc1ccc(NC(=O)c2ccc(C(C)(C)C)cc2)cc1 | -12.6 | -28.6 | -0.5 | -0.1 | . | .
CCOC(=O)/C(=C\c1ccco1)NC(=O)c1ccccc1I | 10.8 | 9.1 | 12.3* | 0.0 | -0.2 | 5.6
O=c1[nH]c(C2CCNCC2)nc2c1nnn2Cc1ccccc1Cl | -17.8 | 2.2 | -1.1 | 0.0 | . | .
COc1cccc(NC(=O)CCCOc2ccccc2)c1 | 6.0 | 3.4 | 0.4 | 0.6 | . | .
COc1ccc(CN2CCN(Cc3cccs3)C(CCO)C2)c(O)c1 (stereo unspecified) | -5.1 | -14.3 | 5.1* | -0.1 | -0.5 | -7.8
COc1ccc(N(CCCN2C(=O)c3cccc4cccc(c34)C2=O)C(=O)c2ccc([N+](=O)[O-])cc2Cl)cc1 | -4.2 | 4.7 | 12.4* | -0.2 | -0.3 | -0.1
C=CCC(CC=C)(C(=O)O)c1ccccc1 | 5.0 | 1.3 | 5.8* | 0.4 | -0.6 | -7.0
SMILES | MITF primary | TEAD-YAP block | GPR151 ag | FBW7 act | GPR151 conf act | GPR119 ag
CC(C)CCN1C(=O)CCc2cc(NC(=O)c3ccc4c(c3)OCO4)ccc21 | 1.6 | -14.5 | 5.3* | 0.0 | -1.2 | 0.0
COc1cccc(/C=N/N(CCC#N)C2=NS(=O)(=O)c3ccccc32)c1O | 8.9 | -0.9 | 10.4* | 0.0 | 0.7 | -6.9
Cc1ccc(C(=O)Nc2ccc(N(C)C)c3ccccc23)cc1 | 16.8 | -15.6 | -1.3 | 0.1 | . | .
O=c1c(-c2ccccc2)[n+]([O-])c2ccccc2n1OCc1ccccc1[N+](=O)[O-] | 11.9 | 7.8 | 6.0* | 0.1 | 1.5 | 6.2
CC1=NN(c2ccc(C)cc2)C(=O)/C1=C\N(C)C | 1.4 | -4.8 | -1.6 | 0.0 | . | .
COc1ccc(OC)c(C2=NOC(C(=O)NCc3cccnc3)C2)c1 (stereo unspecified) | -13.2 | 1.0 | 6.3* | 0.3 | 0.8 | 5.7
CSc1ncc(C(=O)NCc2ccco2)c(C)n1 | -1.5 | 11.3 | 0.3 | 0.6 | . | .
CSc1ncc(CN2CCN(C3CCCC3)C(CCO)C2)cn1 (stereo unspecified) | -0.7 | 2.9 | 9.7* | 0.0 | -0.4 | 0.3
